# In the library only some 10% were active in any assay of this set; here they are far more common.
# LMNA splice mod: modulators of lamin A splicing; HeLa LMNA splicing GFP/RFP minigene ratio, 48 h; Potency, µM (series often up to 46.1 µM), for the others: at the highest dose ratio change, negative = inhibition, actives largely listed as inhibitors; 200,000 compounds, 0.01% hits; active = well fitted inhibition curve with a large enough effect in the signal ratio, with a control signal flat, not every such curve was filed as active; inconclusive = small, poorly fitted or top-dose-only effect, or effect the other way, or a change in a side signal; the % refers to the signal ratio; also: potency is read from the fitted curve at half-maximal effect
#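 S3 HeLa stable clones carrying a lamin A-EGFP splicing minigene plus DsRed2 were seeded at 600 cells/well in Opti-MEM with 2% FBS, pin-dosed and incubated 48 h at 37°C. Acumen cytometry (488 nm) gave the GFP/RFP total-intensity ratio.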
# HPGD block: blocks human HPGD enzyme activity; 150,000 compounds, 4.3% hits; AID 894; Potency, µM, inactives show at the highest dose activity change, negative = inhibition, actives largely listed as inhibitors; P15428; purified HPGD, NADH fluorescence kinetic, PGE2 substrate; also: potency is read from the fitted curve at half-maximal effect
# Target sequence (P15428 whole entry, looked up): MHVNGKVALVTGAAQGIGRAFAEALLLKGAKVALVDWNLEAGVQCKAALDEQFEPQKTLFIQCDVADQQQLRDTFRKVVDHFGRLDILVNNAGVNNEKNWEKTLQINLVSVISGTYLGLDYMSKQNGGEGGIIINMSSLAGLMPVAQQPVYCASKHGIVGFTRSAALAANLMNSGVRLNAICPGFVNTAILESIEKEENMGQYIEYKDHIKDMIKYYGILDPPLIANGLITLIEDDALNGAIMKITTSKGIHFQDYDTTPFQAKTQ
#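 NADH formation kinetics: reaction with 30 uM PGE2 and 1 mM NAD+ (final), 20 nM enzyme, Tris-HCl pH 8 with Tween 20, after 15 min compound preincubation at room temperature. Fluorescence change, last versus first of five reads.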
# ALDH1A1 inh: ALDH1A1 (human) enzyme inhibition; P00352; Purified ALDH1A1, NADH fluorescence, propionaldehyde substrate; Potency, µM (top dose mostly 75.3 µM), without a hit: at the highest dose activity, negative = inhibition, most hits filed as inhibitors; 220,000 compounds, 7.3% hits; AID 1030;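 also: potency is read from the fitted curve at half-maximal effect; plate controls were no enzyme wells and a reference inhibitor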
# Luc counter: Kinase-Glo luciferase inhibition (counter-screen); Potency, µM (titrated, usually from 38.3 µM), for inactives: top-dose activity change, negative = inhibition, usual class: inhibitors; Q27757; Kinase-Glo luciferase, ATP luminescence, 8 min; 200,000 compounds, 0.28% hits; active = well fitted inhibition curve with a large enough effect; inconclusive = small, poorly fitted or top-dose-only effect; also: potency is read from the fitted curve at half-maximal effect; nearly all actives have a fitted effect of over 60% in size
#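 Recombinant Kinase-Glo luciferase, 10 uM ATP (linear range), luciferin; imidazole pH 7.2 / KCl / MgCl2 / Tween / BSA buffer; 8 min RT; luminescence.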
# PNC inhibitor: blocks assembly of the perinucleolar compartment | PC3M PTB-GFP, PNC prevalence imaging, 16 h; hits give low values | activity change (PNC), negative = inhibition, % at 10 µM | 140,000 compounds, 3.1% hits;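 active = readout at or below -70, meaning at least 70% loss of cells showing the perinucleolar compartment, a nuclear body marking cancer cells; inconclusive = readout between -30 and a set limit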;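 also: plate controls were DMSO wells for no effect and camptothecin positive control wells for full effect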
#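 PC3M cells stably expressing PTB-GFP, 750–1000 cells/well, treated 16 h at 37 °C with compound (23 nl of library stock), in duplicate. After paraformaldehyde fixation and Hoechst stain, imaged at 20x; PNC prevalence scored by image analysis.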
# Starred values were filed as active, the others as inactive; ? = inconclusive; · = no result given; ! = a repeat was not active; [ ] = another dose, or the depositor's remark. Unless noted, calls follow the shape of the dose curve; as a rule, active = well fitted inhibition curve with a large enough effect (not every such curve was filed as active); inconclusive = small, poorly fitted or top-dose-only effect, or another doubt; inactive = no such curve, though single readings can be large or run the other way. Unless noted, % is scaled to controls: 0 for no effect and ±100 for the full control effect.
SMILES,LMNA splice mod,HPGD block,ALDH1A1 inh,Luc counter,PNC inhibitor
CNC(=O)C1CCC(Cn2c(=O)c3sccc3n(CC(=O)NCc3ccc(F)cc3)c2=O)CC1 (stereo not drawn),20%[46 µM],·,·,·,·
Cc1ccc(NC(=O)CCn2cnc3ccccc3c2=O)cc1Cl,-7%,-2%,0%,0%,-10
O=C(NC1CCCCCCC1)c1cc(F)c(F)cc1Cl,1%[46 µM],·,-13%,1%,·
COc1ccc(N2CCN(S(=O)(=O)c3ccc4c(c3)C(C(C)C)C(=O)N4)CC2)cc1 (stereo not drawn),3%[46 µM],·,·,·,·
O=CCCCC=O,?,-3%,-1%,·,·
CCc1c(C)nc2ncnn2c1N1CCC(C(=O)N2CCN(c3ccccc3)CC2)CC1,-1%,-7%,3%,-7%,-88*
CCc1ccc(NC(=O)CN2C(=O)C3(SCC(=O)N3c3ccc(F)c(F)c3)c3ccccc32)cc1 (stereo not drawn),-20%[46 µM],·,·,·,·
CC(C)N(CC#CCC(O)(c1ccccc1)C1CCCC1)CCO (stereo not drawn),·,·,28µM*,-2%,·
CCOc1ccccc1NC(=O)CN(C)S(=O)(=O)c1ccc(OC)c(C)c1,-5%,16µM*,?,1%,19
NS(=O)(=O)c1ccc(NC(=S)Nc2ccc(C(=O)N3CCCCC3)cc2)cc1,·,·,18µM*,·,·
C=CCOC(=O)C(C(=O)CC)C(NC(=O)OC)c1ccc(F)cc1 (stereo not drawn),·,·,16%[13.5 µM],·,·
c1ccc(Cn2nnc3c(N4CCCCCC4)ncnc32)cc1,?,32µM*,?,1%,-8
COc1ccc2c(c1)C(=O)c1ccccc1CO2,20%,35µM*,4µM*,-24%,?
C=CCc1ccc(OCCOCCOc2ccc(C)cc2[N+](=O)[O-])c(OC)c1,9%,?,25µM*,-1%,9
COC(=O)c1csc(C(=O)c2c[nH]c3ccccc23)n1,·,-13%,-2%,0%[39.9 µM],·
CCN(CCO)c1ccc(NC(=S)Nc2cccc(S(=O)(=O)N(C)C)c2)cc1,·,·,25µM*,2%,·
COc1cccc(NC(=O)Nc2cccc(C(=O)O)c2)c1,18%[46 µM],·,6%,-11%,·
CC(C)(CN)SCc1ccccc1,·,-8%,11%[13.5 µM],-5%[7.66 µM],·
O=C(COCc1cc(-c2cccs2)on1)N1CCN(c2ccc(F)cc2)CC1,-5%[46 µM],·,·,·,·
Cc1cc(C)c2c(=O)c(C#N)coc2c1,·,·,10µM*,·,·
COc1nnnc2c1sc1nc(N3CCOCC3)c3c(c12)CC(C)(C)OC3,4%,·,?,·,11
Cc1ccc(S(=O)(=O)Oc2ccccc2/C=N/O)cc1,?,·,-14%,2%,·
N#C/C(C(=O)N1CCOCC1)=c1/s/c(=C\c2ccccn2)c(=O)n1-c1ccccc1,2%[46 µM],·,-1%,-1%,·
CCn1c(O)c(C=Nc2ccccc2)oc1=S,10%,16µM*,20µM*,10%,-94*
c1nc(N2CCCCC2)c2[nH]cnc2n1,-21%,-11%,1%,0%,-119*
SMILES,LMNA splice mod,HPGD block,ALDH1A1 inh,Luc counter,PNC inhibitor
Cc1ccc([N+](=O)[O-])cc1NC(=S)NC(=O)C(C)(C)C,2%,7.1µM*,4.5µM*,-5%,2
CCOC(=O)CNC(=O)N1CCCN(S(=O)(=O)c2ccc3c(ccn3CC)c2)CC1,15%[46 µM],·,·,·,·
C=CCn1nnc2sc3c(c2c1=O)CCC(C)C3 (stereo not drawn),11%,-19%,18µM*,-4%,23
CCOC(=O)C1=C(C)NC2=C(C1c1ccc([N+](=O)[O-])cc1)S(=O)(=O)c1ccccc12 (stereo not drawn),?,-24%,2.5µM*,25%,1
CS(=O)(=O)c1nc(-c2ccccc2)cc(C(F)(F)F)n1,?,?,9%,0%,-100*
C=CCN=c1scc(-c2ccc3c(c2)NC(=O)CO3)n1/N=C(\C)c1ccccn1,?,·,2.8µM*,3%,·
NC(=O)c1ncc(C(F)(F)F)cc1Cl,12%[46 µM],·,0%,-2%,·
Cc1ccc(CS(=O)(=O)CCC(=O)NCC2CCCO2)cc1 (stereo not drawn),-13%,-4%,?,-2%,-84*
Cc1ccc(-c2ccc(=O)n(CC(=O)NCCc3ccc(Cl)cc3)n2)cc1,4%[46 µM],·,·,·,·
CCOc1cccc(C(=O)NC2CCCCC2)c1,-16%,28µM*,1%,5%,?
CCOC(=O)c1c(C)oc2nc(C)nc(NCC3CCN(Cc4cc(C)ccc4C)CC3)c12,-4%[46 µM],·,·,·,·
C=CCOc1ccc(C2NC(=S)NC3=C2CCc2ccccc23)cc1 (stereo not drawn),·,·,1µM*,·,·
CCN(CC)CCCNC(=O)c1ccc2c(c1)NC(=O)C(CS(=O)(=O)Cc1cccc(Br)c1)N2 (stereo not drawn),-1%[46 µM],·,·,·,·
COc1ccc(C(=S)NC2CCCCC2)cc1,?,·,-6%,·,-28
COc1ccc(Oc2ncc3nc(CCc4ccccc4)c(=O)n(C)c3n2)cc1,·,-5%,?,-1%,·
COc1ccc(-c2nc3sc(CCNC(=O)Cc4ccccc4)c(C)n3n2)cc1,18%[46 µM],·,·,·,·
COc1ccc(C2/C=C\[C@H](O[Si](C)(C)C(C)(C)C)[C@H](C(C)C)CC(=O)N2Cc2ccccc2)cc1 (stereo partly drawn),·,-13%,-3%,-1%[39.9 µM],·
CC(C)OC(=O)CSc1nnc(SCc2cccc3ccccc23)s1,8%,-14%,?,0%,25
CC(C)Cn1c(SCC(=O)N2CCCCC2)nc2ccccc2c1=O,-13%,-10%,22µM*,1%,43
Cc1ccc(OCC(=O)NC2CCCC2)c(C)c1,?,28µM*,14%,-1%,?
COc1ccc(/C=C/C(=O)Nc2ccccc2C(=O)O)cc1OC,?,14µM*!,-3%,-1%,-15
CCOc1ccc(/C=C/C2=CC(C)(C)NC(=S)N2)cc1,·,·,13µM*,-2%,·
Fc1ccc(-c2nn3c(C4COc5ccccc5O4)nnc3s2)cc1 (stereo not drawn),3%,28µM*,32µM*,0%,27
COc1ccccc1-c1nnc2sc(COc3ccc(Cl)cc3Cl)nn12,?,1.3µM*,12%,0%,54
O=C(CSc1n[nH]c(-c2ccccc2)n1)NC(=O)NCc1ccco1,12%,14µM*,-6%,8%,38
O=C(c1nc(-c2ccc(Cl)cc2)n2c1CCCCC2)N1CCN(c2ccc(F)cc2)CC1,-23%[46 µM],·,·,·,·
CCOc1ccc(NC(=O)CN2CCN(CC(=O)c3ccc(OC)c(OC)c3)CC2)cc1,2%,-11%,7.1µM*,0%,10
CC(Nc1nc2ncn(Cc3ccccc3)c2c(=O)[nH]1)C(=O)O (stereo not drawn),6%,28µM*,1%,1%,?
COc1ccc2c(c1)sc(N)[n+]2Cc1cc(C)cc2cccnc12,?,-15%,?,1%,?
